Experimental data published in the supplement of paper PMC3334620.
Whole data set: some 33,000 sequences, median “E-score (-0.5 to 0.5)” near -0.013, cut for the highest 2% near 0.3. Shown is part of a subset that was picked to be rich in the highest values.

Biological target: T1, Msn1 (UniProt P22148)
T1 sequence: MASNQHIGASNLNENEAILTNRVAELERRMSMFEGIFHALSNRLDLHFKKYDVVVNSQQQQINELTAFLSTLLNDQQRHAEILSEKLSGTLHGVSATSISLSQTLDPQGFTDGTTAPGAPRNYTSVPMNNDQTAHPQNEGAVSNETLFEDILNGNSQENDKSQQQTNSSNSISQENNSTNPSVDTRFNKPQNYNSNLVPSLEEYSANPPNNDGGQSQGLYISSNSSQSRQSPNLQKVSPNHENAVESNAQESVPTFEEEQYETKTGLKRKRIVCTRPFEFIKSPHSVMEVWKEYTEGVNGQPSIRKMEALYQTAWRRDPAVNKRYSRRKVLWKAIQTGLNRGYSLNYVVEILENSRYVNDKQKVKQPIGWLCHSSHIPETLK
Test: PBM E-score (8-mer binding enrichment) (E-score (-0.5 to 0.5)); higher = stronger / more preferred TF binding
Conditions: protein concentration: 200 nM; construct: GST-full length
How it was run: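 E-scores (a modified Wilcoxon-Mann-Whitney statistic) were assigned by the Universal PBM Analysis Suite to every ungapped eight-base word pooled with its reverse complement. The input came from universal all-10-mer Agilent arrays made double-stranded by primer extension and probed with GST-tagged yeast transcription factors at about 100-200 nM. Fluorescent anti-GST detected bound protein, and masliner normalised the scans.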

Sequence | PBM E-score
TACATGGA | 0.193
CAATGTCG | 0.323
GCAAGGAA | -0.122
ACATTAAT | 0.155
AGGTACCA | -0.036
CTGTCATA | 0.0936
CATAGTAG | 0.0607
GACATAGA | 0.36
AACATGGA | 0.159
CGGATGTA | 0.0259
CTGAAAGC | 0.0584
CTTAGAGA | -0.00262
ATGCCAAC | 0.0264
AGAGACAC | 0.177
TTTACAAA | 0.12
CATGTCGC | 0.237
AAATGTAC | 0.371
CGGACTGA | 0.0816
ACAATACT | 0.325
AAAAGTCA | 0.194
ATGTGACG | -0.223
AAATATGA | 0.154

Sequence | PBM E-score
CATGTATA | 0.141
AGACAACC | 0.208
GACACGGA | 0.369
CAGGTTGG | -0.102
GAGTGGCC | -0.224
CTGTCCGC | 0.114
CCAATGTA | 0.0173
GCCGACGC | 0.0201
AGGGTTTG | -0.0242
CAAAGACA | 0.361
GTGCGGGA | -0.0606
AAAATGCT | 0.0679
CACTTTCC | -0.221
GGTGGATA | 0.0155
ATCGTGCC | 0.0402
AAGTGTCC | 0.366
CTAAGTCC | -0.0602
AAAAGTCT | 0.269
TAGGTAGA | 0.0723
ATTCGGAA | 0.167
TGATGACA | 0.299
AAAATTAA | 0.187

Sequence | PBM E-score
GACAAGTC | 0.419
TATGAGAA | 0.0684
ACATGTCT | 0.436
ATTGTCAC | 0.297
ACATATGG | 0.262
AAGCCAAG | -0.237
AATCTAAG | 0.00698
ACCTAAAA | 0.0426
AGAGGTTG | -0.182
ACAAAAAC | 0.319
GAAATGGA | -0.0913
CCATGTAC | 0.216
AAGGTCCA | -0.0265
AAATGTGG | 0.147
GATTTGGC | -0.221
GAATGACC | 0.201
AGTCTGTC | 0.0754
ACTGACCT | -0.063
ACACATTC | 0.11
ATCTTGTC | 0.246
ACCACAGA | 0.0742
TACCCGTA | -0.0437

Sequence | PBM E-score
ATTTGTAC | 0.46
ACTGTCTC | -0.00421
ACATTTAG | 0.279
GTAAGGAC | 0.268
ATCACTAC | -0.126
CCTGAACG | -0.104
ATTAGGAC | 0.37
GTCCTACA | 0.385
AATTCATC | -0.22
GCGCGCGA | 0.0948
ACTGAGCT | -0.0939
CCATGGAG | -0.119
AGTCACAA | 0.114
AGTATCAA | 0.217
AAAAGTAA | 0.25
AAATATGT | 0.37
CACTTGTC | 0.408
ACTTATAC | 0.0919
AGGACACC | 0.255
AAAACACC | 0.0787
